Assay results as given in the supplement of paper PMC10849652.
Of roughly 8,800 targets only a part is listed; those with a hit were picked by preference. About 0.5% of all pairs of compound and target were hits. Unmarked numbers belong to inactive results.

How the values were obtained:
Experiment in all cases: log2 fold change, soluble protein after heating vs DMSO (PISA); higher = thermal stabilisation; K562 lysate, 10 uM; active = over 0.2 and 3.5 SD of the protein, either way, in both replicates (recomputed)
vemurafenib = compound: CCCS(=O)(=O)Nc1ccc(F)c(C(=O)c2c[nH]c3ncc(-c4ccc(Cl)cc4)cc23)c1F [vemurafenib]
Method in brief: (§1)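 Dounce homogenisation of K562 pellets in PBS pH 7.4 with 1 mM MgCl2 produced a crude extract, used at 1 mg/mL protein. Exposure to 10 μM compound lasted 30 min, and aliquots were then heated for 3 min across 48°C-58°C, pooled and brought to 0.5% NP-40 at 4°C. The supernatant after 21,000xg for 90 min was quantified by TMTpro 16plex LC-MS/MS with channel sums equalised. Duplicate values are given as log-two fold change in thermal stability relative to solvent controls.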

[1] = compound: CCCS(=O)(=O)Nc1ccc(F)c(C(=O)c2c[nH]c3ncc(Cl)cc23)c1F
Method in brief: as §1

barasertib = compound: CCN(CCCOc1ccc2c(Nc3cc(CC(=O)Nc4cccc(F)c4)[nH]n3)ncnc2c1)CCOP(=O)(O)O [barasertib]
Method in brief: as §1

[2] = compound: CC[C@@H]1C(=O)N(C)c2cnc(Nc3ccc(C(=O)NC4CCN(C)CC4)cc3OC)nc2N1C1CCCC1
Method in brief: as §1

volasertib = compound: CC[C@@H]1C(=O)N(C)c2cnc(Nc3ccc(C(=O)N[C@H]4CC[C@H](N5CCN(CC6CC6)CC5)CC4)cc3OC)nc2N1C(C)C [volasertib]
Method in brief: as §1

[3] = compound: CCn1c(C(=O)N(C2CC2)C2CC2)cc2c3c(ncn3C)c(Nc3cc(C)n(C)n3)nc21
Method in brief: as §1

[4] = compound: CCn1cc(-c2ccnc3[nH]c(-c4cccc(CN(C)C)c4)cc23)c(-c2ccc(NC(=O)N(C)C)cc2)n1
Method in brief: as §1

[5] = compound: CN1CCC(CNc2ccc3ncc(-c4cccc(OC(F)(F)F)c4)n3n2)CC1
Method in brief: as §1

saracatinib = compound: CN1CCN(CCOc2cc(OC3CCOCC3)c3c(Nc4c(Cl)ccc5c4OCO5)ncnc3c2)CC1 [saracatinib]
Method in brief: as §1

sotrastaurin = compound: CN1CCN(c2nc(C3=C(c4c[nH]c5ccccc45)C(=O)NC3=O)c3ccccc3n2)CC1 [sotrastaurin]
Method in brief: as §1

alvocidib = compound: CN1CC[C@H](c2c(O)cc(O)c3c(=O)cc(-c4ccccc4Cl)oc23)[C@H](O)C1 [alvocidib]
Method in brief: as §1

Tubastatin A = compound: CN1CCc2c(c3ccccc3n2Cc2ccc(C(=O)NO)cc2)C1 [Tubastatin A]
Method in brief: as §1

[6] = compound: CNC(=O)C1=CC=CC=C1NC2=NC(=NC=C2Cl)NC3=C(C=C(C=C3)N4CCOCC4)OC
Method in brief: as §1

defactinib = compound: CNC(=O)c1ccc(Nc2ncc(C(F)(F)F)c(NCc3nccnc3N(C)S(C)(=O)=O)n2)cc1 [defactinib]
Method in brief: as §1

[7] = compound: CNc1nc(-c2ccc3c(N)n[nH]c3c2)cc(N2C[C@@H](C(=O)NC3CCCCC3)CC[C@H]2C)n1
Method in brief: as §1

encorafenib = compound: COC(=O)N[C@@H](C)CNc1nccc(-c2cn(C(C)C)nc2-c2cc(Cl)cc(NS(C)(=O)=O)c2F)n1 [encorafenib]
Method in brief: as §1

[8] = compound: COC(=O)[C@H](CCSC)NC(=O)C1=C(C=C(C=C1)NC[C@H](CS)N)C2=CC=CC=C2
Method in brief: as §1

alisertib = compound: COc1cc(Nc2ncc3c(n2)-c2ccc(Cl)cc2C(c2c(F)cccc2OC)=NC3)ccc1C(=O)O [alisertib]
Method in brief: as §1

[9] = compound: COc1cc2nc(-c3cc(F)ccc3O)nc(N[C@@H]3CNC[C@H]3C(C)(C)O)c2cc1OC
Method in brief: as §1

gefitinib = compound: COc1cc2ncnc(Nc3ccc(F)c(Cl)c3)c2cc1OCCCN1CCOCC1 [gefitinib]
Method in brief: as §1

Sequence of UniProt Q92805 (Q92805 whole entry, looked up): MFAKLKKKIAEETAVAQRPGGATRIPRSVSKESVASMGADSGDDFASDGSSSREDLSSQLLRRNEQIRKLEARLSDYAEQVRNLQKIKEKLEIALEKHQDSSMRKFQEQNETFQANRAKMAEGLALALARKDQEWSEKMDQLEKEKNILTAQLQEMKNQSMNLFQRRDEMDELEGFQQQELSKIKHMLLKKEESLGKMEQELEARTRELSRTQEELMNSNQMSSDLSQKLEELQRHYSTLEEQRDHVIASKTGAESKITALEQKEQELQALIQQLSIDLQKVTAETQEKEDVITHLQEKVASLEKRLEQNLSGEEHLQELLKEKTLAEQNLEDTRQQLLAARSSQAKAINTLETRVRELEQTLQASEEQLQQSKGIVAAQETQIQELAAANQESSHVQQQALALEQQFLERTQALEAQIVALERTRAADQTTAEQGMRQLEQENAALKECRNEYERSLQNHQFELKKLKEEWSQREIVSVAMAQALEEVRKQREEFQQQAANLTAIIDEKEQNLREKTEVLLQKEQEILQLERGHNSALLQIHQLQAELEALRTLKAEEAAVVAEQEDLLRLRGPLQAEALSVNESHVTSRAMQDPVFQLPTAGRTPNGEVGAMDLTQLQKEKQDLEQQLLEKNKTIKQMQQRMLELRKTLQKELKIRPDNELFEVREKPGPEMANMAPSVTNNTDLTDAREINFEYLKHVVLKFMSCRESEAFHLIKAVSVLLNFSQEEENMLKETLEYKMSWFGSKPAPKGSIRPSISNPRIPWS
Sequence of UniProt P55795 (P55795 whole entry, looked up): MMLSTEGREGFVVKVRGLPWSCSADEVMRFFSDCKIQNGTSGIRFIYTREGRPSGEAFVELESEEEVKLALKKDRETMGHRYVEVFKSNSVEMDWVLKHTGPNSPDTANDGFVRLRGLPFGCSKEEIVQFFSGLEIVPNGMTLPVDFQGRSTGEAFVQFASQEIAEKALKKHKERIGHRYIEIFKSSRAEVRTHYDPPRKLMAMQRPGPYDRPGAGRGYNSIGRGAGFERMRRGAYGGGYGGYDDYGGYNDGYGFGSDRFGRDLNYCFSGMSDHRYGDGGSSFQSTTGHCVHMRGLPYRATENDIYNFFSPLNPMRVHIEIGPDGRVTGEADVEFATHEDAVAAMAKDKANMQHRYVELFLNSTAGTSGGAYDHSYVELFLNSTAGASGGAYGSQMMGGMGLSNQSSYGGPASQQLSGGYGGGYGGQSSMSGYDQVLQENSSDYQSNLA
Sequence of UniProt Q9H6D7 (Q9H6D7 whole entry, looked up): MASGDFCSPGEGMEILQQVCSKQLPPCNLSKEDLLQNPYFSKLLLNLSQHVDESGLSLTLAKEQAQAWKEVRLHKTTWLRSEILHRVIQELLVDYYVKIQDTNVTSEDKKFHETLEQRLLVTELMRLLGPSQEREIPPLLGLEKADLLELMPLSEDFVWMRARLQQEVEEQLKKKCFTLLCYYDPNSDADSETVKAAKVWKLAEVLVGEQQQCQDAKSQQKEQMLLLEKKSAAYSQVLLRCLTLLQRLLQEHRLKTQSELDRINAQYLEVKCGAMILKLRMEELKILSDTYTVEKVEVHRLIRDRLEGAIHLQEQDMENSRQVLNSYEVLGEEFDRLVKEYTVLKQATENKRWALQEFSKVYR
Sequence of UniProt P55084 (P55084 whole entry, looked up): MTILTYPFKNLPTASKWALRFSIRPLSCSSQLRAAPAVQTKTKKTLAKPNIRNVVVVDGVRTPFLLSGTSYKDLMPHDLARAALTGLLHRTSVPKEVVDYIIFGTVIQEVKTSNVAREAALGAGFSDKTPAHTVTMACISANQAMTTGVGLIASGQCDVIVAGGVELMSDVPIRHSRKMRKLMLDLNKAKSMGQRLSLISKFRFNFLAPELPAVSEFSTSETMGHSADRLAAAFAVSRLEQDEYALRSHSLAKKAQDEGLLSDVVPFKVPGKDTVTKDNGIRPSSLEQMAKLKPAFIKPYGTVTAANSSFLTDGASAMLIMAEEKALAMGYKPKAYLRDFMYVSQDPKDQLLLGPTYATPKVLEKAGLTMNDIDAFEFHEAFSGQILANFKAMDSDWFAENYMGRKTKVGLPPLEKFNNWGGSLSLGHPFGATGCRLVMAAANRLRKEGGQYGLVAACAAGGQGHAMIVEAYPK
Sequence of UniProt P25098 (P25098 whole entry, looked up): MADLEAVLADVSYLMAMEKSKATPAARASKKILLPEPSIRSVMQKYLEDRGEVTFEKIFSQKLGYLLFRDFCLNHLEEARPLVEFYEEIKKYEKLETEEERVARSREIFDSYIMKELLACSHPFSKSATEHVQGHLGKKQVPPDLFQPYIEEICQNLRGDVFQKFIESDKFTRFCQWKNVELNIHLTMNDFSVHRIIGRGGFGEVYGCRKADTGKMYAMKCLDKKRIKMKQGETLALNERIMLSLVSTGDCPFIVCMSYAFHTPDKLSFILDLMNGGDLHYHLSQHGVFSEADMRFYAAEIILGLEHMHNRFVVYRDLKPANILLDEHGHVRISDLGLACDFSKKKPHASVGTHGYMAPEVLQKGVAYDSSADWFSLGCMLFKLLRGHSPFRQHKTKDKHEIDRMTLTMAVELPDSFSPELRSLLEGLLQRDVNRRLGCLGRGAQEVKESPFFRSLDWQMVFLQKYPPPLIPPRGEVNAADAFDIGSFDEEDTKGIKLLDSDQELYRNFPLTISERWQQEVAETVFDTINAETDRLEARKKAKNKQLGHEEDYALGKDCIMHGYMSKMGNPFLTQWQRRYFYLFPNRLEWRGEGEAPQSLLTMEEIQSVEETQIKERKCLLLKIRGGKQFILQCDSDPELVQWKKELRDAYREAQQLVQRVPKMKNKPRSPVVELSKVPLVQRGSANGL
Sequence of UniProt Q6AI08 (Q6AI08 whole entry, looked up): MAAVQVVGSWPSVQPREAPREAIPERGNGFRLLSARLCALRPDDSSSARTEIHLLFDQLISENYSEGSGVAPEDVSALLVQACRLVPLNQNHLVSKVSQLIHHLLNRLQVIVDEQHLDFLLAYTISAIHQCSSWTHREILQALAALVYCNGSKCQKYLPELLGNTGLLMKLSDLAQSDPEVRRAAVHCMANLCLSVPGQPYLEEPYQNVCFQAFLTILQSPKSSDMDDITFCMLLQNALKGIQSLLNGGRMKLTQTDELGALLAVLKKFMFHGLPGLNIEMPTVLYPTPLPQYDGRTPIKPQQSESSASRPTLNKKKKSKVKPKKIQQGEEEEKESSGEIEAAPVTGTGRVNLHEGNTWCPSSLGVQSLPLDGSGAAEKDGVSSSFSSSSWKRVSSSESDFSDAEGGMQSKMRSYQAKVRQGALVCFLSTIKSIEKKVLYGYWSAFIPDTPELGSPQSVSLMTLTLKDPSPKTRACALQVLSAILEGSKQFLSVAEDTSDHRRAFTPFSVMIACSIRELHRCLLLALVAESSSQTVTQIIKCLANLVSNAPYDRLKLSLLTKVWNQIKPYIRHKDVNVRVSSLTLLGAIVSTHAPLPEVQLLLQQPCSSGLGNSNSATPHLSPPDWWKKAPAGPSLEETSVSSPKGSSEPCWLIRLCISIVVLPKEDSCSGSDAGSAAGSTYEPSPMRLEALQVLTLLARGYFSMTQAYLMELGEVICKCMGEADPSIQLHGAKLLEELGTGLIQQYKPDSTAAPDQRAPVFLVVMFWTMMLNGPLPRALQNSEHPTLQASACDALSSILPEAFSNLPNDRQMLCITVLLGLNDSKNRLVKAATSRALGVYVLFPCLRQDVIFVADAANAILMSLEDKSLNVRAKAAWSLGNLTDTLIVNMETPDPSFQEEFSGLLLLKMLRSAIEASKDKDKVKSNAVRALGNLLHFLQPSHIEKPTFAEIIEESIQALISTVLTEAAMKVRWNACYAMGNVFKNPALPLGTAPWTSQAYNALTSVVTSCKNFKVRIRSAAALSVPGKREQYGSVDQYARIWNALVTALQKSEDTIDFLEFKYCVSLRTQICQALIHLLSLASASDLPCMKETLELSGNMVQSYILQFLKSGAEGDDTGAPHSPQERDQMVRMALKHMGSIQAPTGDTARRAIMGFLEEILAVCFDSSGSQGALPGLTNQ
Sequence of UniProt Q7Z4H7 (Q7Z4H7 whole entry, looked up): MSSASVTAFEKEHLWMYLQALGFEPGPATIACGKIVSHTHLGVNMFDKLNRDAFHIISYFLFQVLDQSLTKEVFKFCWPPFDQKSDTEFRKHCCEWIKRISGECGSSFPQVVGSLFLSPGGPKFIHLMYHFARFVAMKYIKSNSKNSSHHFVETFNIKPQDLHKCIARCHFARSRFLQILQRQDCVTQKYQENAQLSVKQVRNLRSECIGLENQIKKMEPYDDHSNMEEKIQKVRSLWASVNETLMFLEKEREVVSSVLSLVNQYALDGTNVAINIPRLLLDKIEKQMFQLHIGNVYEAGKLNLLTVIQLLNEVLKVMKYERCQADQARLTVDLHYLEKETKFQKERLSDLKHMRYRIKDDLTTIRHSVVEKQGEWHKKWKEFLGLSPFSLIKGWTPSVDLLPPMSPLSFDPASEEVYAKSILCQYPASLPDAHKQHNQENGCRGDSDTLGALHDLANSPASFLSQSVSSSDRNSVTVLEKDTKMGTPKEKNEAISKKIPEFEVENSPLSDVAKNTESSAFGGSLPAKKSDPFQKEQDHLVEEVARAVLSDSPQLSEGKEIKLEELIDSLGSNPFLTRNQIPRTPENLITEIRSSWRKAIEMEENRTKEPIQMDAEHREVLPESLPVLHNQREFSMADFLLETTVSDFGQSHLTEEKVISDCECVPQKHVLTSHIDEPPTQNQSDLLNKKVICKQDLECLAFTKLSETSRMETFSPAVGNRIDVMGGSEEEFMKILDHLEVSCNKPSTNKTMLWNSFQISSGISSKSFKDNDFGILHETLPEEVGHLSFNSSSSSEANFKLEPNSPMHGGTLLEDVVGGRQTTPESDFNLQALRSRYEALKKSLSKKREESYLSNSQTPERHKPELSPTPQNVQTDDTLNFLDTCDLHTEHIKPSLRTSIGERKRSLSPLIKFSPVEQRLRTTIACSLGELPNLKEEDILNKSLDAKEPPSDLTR
Sequence of UniProt Q01628 (Q01628 whole entry, looked up): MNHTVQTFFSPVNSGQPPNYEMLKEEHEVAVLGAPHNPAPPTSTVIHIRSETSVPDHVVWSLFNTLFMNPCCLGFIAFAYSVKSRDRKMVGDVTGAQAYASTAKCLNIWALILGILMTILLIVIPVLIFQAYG

Row | Target | log2 fold change (vemurafenib) | log2 fold change [1] | log2 fold change (barasertib) | log2 fold change [2] | log2 fold change (volasertib) | log2 fold change [3] | log2 fold change [4] | log2 fold change [5] | log2 fold change (saracatinib) | log2 fold change (sotrastaurin) | log2 fold change (alvocidib) | log2 fold change (Tubastatin A) | log2 fold change [6] | log2 fold change (defactinib) | log2 fold change [7] | log2 fold change (encorafenib) | log2 fold change [8] | log2 fold change (alisertib) | log2 fold change [9] | log2 fold change (gefitinib)
1 | HADHB (UniProt P55084) | -0.019 | -0.004 | -0.124 | 0.047 | 0.099 | -0.005 | -0.001 | 0.074 | 0.012 | -0.069 | -0.046 | 0.033 | 0.081 | -0.065 | -0.03 | -0.058 | 0.072 | -0.019 | -0.019 | 0.022
2 | GRK2 (UniProt P25098) | -0.019 | 0.016 | -0.006 | -0.08 | -0.05 | 0.003 | -0.054 | -0.016 | -0.009 | 0.01 | 0.001 | -0.08 | 0.068 | 0.106 | 0.044 | 0.001 | 0.086 | -0.042 | 0.066 | -0.041
3 | HAUS4 (UniProt Q9H6D7) | 0.007 | 0.044 | 0.107 | -0.047 | -0.039 | 0.015 | -0.045 | -0.04 | 0.022 | 0.02 | 0.007 | -0.116 | 0.007 | 0.014 | -0.005 | 0.002 | 0.012 | 0.008 | -0.017 | -0.022
4 | HEATR6 (UniProt Q6AI08) | 0.052 | 0.031 | 0.109 | -0.076 | -0.019 | 0.073 | -0.001 | -0.008 | -0.007 | 0.064 | 0.03 | -0.1 | 0.025 | 0.011 | 0.008 | 0.039 | 0.101 | -0.028 | -0.01 | 0.001
5 | GUSB (UniProt P08236) | 0.013 | 0.028 | -0.024 | -0.049 | 0.053 | 0.027 | -0.561 (active) | 0.355 (active) | -0.008 | 0.038 | -0.278 | 0.022 | 0.017 | 0.015 | -0.027 | 0.089 | -0.019 | 0.089 | 0.071 | -0.049
6 | HNRNPH2 (UniProt P55795) | -0.004 | 0.025 | -0.003 | 0.05 | -0.056 | 0.008 | -0.01 | -0.056 | -0.025 | -0.074 | -0.003 | -0.209 | 0.02 | 0.019 | -0.043 | 0.037 | -0.032 | -0.004 | -0.007 | -0.047
7 | GOLGA1 (UniProt Q92805) | 0.081 | 0.086 | 0 | 0.007 | 0.121 | -0.061 | -0.019 | -0.04 | -0.031 | 0.071 | -0.027 | 0.051 | 0.035 | -0.017 | 0.011 | 0.028 | -0.093 | -0.017 | -0.18 | -0.024
8 | KCTD20 (UniProt Q7Z5Y7) | 0.17 | 0.02 | 0.052 | 0.046 | 0.007 | -0.055 | 0.018 | -0.037 | 0.048 | 0.025 | 0.05 | -0.174 | 0.01 | -0.041 | -0.025 | -0.165 | -0.058 | -0.089 | -0.095 | 0.035
9 | IFITM3 (UniProt Q01628) | -0.046 | 0.079 | 0.342 | -0.06 | -0.025 | 0.026 | -0.11 | 0.112 | -0.041 | 0.052 | -0.001 | -0.329 | 0.01 | 0.118 | 0.042 | 0.043 | -0.142 | 0.109 | -0.137 | 0.291
10 | GMDS (UniProt O60547) | 0.057 | 0.012 | 0.027 | -0.088 | -0.034 | -0.023 | 0.019 | 0.042 | -0.033 | 0.019 | 0.036 | -0.057 | -0.017 | 0.042 | 0.003 | -0.059 | 0.123 | 0.016 | 0.023 | -0.012
11 | GOLGA6B (UniProt A6NDN3) | 0.015 | -0.003 | 0.2 | 0.149 | -0.006 | 0.078 | -0.086 | 0.102 | 0.101 | -0.004 | -0.019 | -0.054 | -0.002 | 0.018 | -0.086 | -0.048 | -0.053 | -0.074 | 0.043 | 0.065
12 | IRF2BPL (UniProt Q9H1B7) | -0.039 | 0.026 | 0.024 | 0.04 | 0.001 | 0.022 | -0.195 | 0.111 | 0.025 | -0.005 | -0.076 | -0.047 | 0.01 | -0.007 | 0.048 | -0.017 | -0.06 | -0.031 | -0.013 | -0.05
13 | HAUS6 (UniProt Q7Z4H7) | 0.004 | 0.092 | 0.025 | 0.012 | -0.068 | 0.015 | -0.063 | 0.014 | 0.01 | 0.022 | -0.043 | -0.084 | 0.008 | 0.031 | -0.004 | 0.031 | -0.025 | 0.03 | 0.019 | 0.017
14 | GNE isoform 2 (UniProt Q9Y223) | 0.024 | 0.027 | 0.03 | -0.107 | -0.095 | 0.039 | 0.008 | -0.053 | -0.003 | -0.029 | 0.028 | -0.12 | 0.016 | -0.011 | -0.024 | -0.008 | 0.176 | 0.041 | 0.026 | -0.014
15 | IGF2BP2 (UniProt Q9Y6M1) | 0.05 | 0.026 | -0.005 | -0.1 | -0.049 | 0.02 | -0.066 | 0.036 | 0.014 | 0.026 | 0.016 | -0.124 | 0.043 | -0.008 | -0.014 | 0.004 | 0.201 | 0.042 | -0.005 | 0.001
16 | HMGN5 (UniProt P82970) | -0.007 | -0.011 | -0.044 | 0.016 | 0.013 | -0.044 | 0.3 (active) | -0.164 | -0.027 | -0.029 | 0.04 | 0.045 | -0.029 | 0.051 | 0.018 | -0.029 | -0.023 | -0.036 | 0.006 | -0.028
